Several values for one entry are separate records, joined by “and”; a condition that tells them apart may be missing. Identical values can stand only once. Screen size: about 5,500 compounds; about 2,000 (36%) were called active. Not shown: some 18% with an inconclusive outcome. Rule as the data show it: active = normalized growth mostly below about 0.91 (no sharp cut-off); inconclusive = no clear call, values can overlap the other calls; inactive = mostly above about 0.92. This is one part of the list.
Experiment: chemical genetic growth profiling, strain panel (AID 1159580);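 also: tested at 20 µM; growth read once vehicle control cultures reached saturation at 30 °C; 1 = growth at the plate median or of vehicle wells; lower values mean less growth of the strain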
Conditions: S. cerevisiae deletion strains, growth OD

Measured: normalized growth

CC1CC[C@@]2(OC1)O[C@H]1CC3C4CC[C@@H]5C[C@@H](O)CC[C@]5(C)C4CC[C@]3(C)[C@H]1[C@@H]2C (stereo partly specified)
inactive: locus YAL013W, strain DEP1, stronger effect = lower value 1.03 | locus YAL021C, strain ccr4, stronger effect = lower value 1.05 | locus YAL026C, strain drs2, stronger effect = lower value 1.02 | locus YAL030W, strain snc1, stronger effect = lower value 1.03 | locus YBL061C, strain skt5, stronger effect = lower value 1.02 | locus YBR009C, strain hhf1, stronger effect = lower value 1.01 | locus YBR021W, strain FUR4, stronger effect = lower value 1.02 | locus YBR023C, strain chs3, stronger effect = lower value 1.05 | locus YBR171W, strain sec66, stronger effect = lower value 1.04 | locus YBR229C, strain ROT2, stronger effect = lower value 1.01 | locus YBR231C, strain swc5, stronger effect = lower value 1.02 | locus YBR279W, strain paf1, stronger effect = lower value 1.02 | locus YCL011C, strain gbp2, stronger effect = lower value 1.06 | locus YCL016C, strain dcc1, stronger effect = lower value 1.02 | locus YCL029C, strain bik1, stronger effect = lower value 1.01 | locus YCL061C, strain MRC1, stronger effect = lower value 1.02 | locus YCL069W, strain vba3, stronger effect = lower value 1.05 | locus YCR088W, strain abp1, stronger effect = lower value 1.03 | locus YDL005C, strain med2, stronger effect = lower value 1.03 | locus YDL035C, strain GPR1, stronger effect = lower value 1.07 | locus YDL040C, strain nat1, stronger effect = lower value 1.02 | locus YDL074C, strain BRE1, stronger effect = lower value 1.11 | locus YDL101C, strain DUN1, stronger effect = lower value 1.02 | locus YDL134C, strain PPH21, stronger effect = lower value 1.03 | locus YDL185W, strain tfp1, stronger effect = lower value 1 | locus YDL192W, strain arf1, stronger effect = lower value 1.01 | locus YDR001C, strain nth1, stronger effect = lower value 1.05 | locus YDR069C, strain doa4, stronger effect = lower value 1.06 | locus YDR101C, strain arx1, stronger effect = lower value 1.01 | locus YDR137W, strain rgp1, stronger effect = lower value 0.984 | locus YDR150W, strain NUM1, stronger effect = lower value 1.03 | locus YDR159W, strain sac3, stronger effect = lower value 1.01 | locus YDR162C, strain NBP2, stronger effect = lower value 1.04 | locus YDR297W, strain sur2, stronger effect = lower value 1.02 | locus YDR318W, strain mcm21, stronger effect = lower value 1.01 | locus YDR334W, strain swr1, stronger effect = lower value 1.05 | locus YDR335W, strain msn5, stronger effect = lower value 1.06 | locus YDR388W, stronger effect = lower value 1.02 | locus YDR392W, strain spt3, stronger effect = lower value 1.03 | locus YDR502C, strain sam2, stronger effect = lower value 0.997 | locus YEL003W, strain gim4, stronger effect = lower value 1.08 | locus YEL061C, strain CIN8 (second series), stronger effect = lower value 1.08 | locus YER015W, strain faa2, stronger effect = lower value 1.03 | locus YER016W, strain bim1, stronger effect = lower value 1.02 | locus YER110C, stronger effect = lower value 0.997 | locus YER155C, strain BEM2 (second series), stronger effect = lower value 1.09 | locus YER155C, strain BEM2, stronger effect = lower value 1 | locus YER167W, strain BCK2, stronger effect = lower value 1.02 | locus YFR010W, strain ubp6, stronger effect = lower value 1.06 | locus YGL078C, strain dbp3, stronger effect = lower value 1.02 | locus YGL086W, strain mad1, stronger effect = lower value 1 | locus YGL167C, strain pmr1, stronger effect = lower value 1.02 | locus YGL173C, strain kem1, stronger effect = lower value 1.02 | locus YGL227W, strain vid30, stronger effect = lower value 1.03 | locus YGL240W, strain doc1, stronger effect = lower value 1.02 | locus YGL248W, strain PDE1, stronger effect = lower value 1.06 | locus YGL253W, strain hxk2, stronger effect = lower value 1.07 | locus YGR135W, strain pre9, stronger effect = lower value 1.01 | locus YGR252W, strain gcn5, stronger effect = lower value 1.05 | locus YHR013C, strain ard1, stronger effect = lower value 1.04 | locus YHR027C, strain rpn1, stronger effect = lower value 1.03 | locus YHR030C, strain SLT2, stronger effect = lower value 0.965 | locus YHR079C, strain IRE1 (second series), stronger effect = lower value 0.993 | locus YHR079C, strain IRE1, stronger effect = lower value 0.97 | locus YHR094C, strain hxt1, stronger effect = lower value 1.01 | locus YHR129C, strain ARP1, stronger effect = lower value 1.05 | locus YIL066C, strain RNR3, stronger effect = lower value 1.03 | locus YIL073C, strain SPO22, stronger effect = lower value 1.12 | locus YIL125W, strain kgd1, stronger effect = lower value 0.999 | locus YIR030C, strain dcg1, stronger effect = lower value 1 | locus YJL092W, strain hpr5, stronger effect = lower value 1.02 | locus YJL095W, strain BCK1 (second series), stronger effect = lower value 1.01 | locus YJL095W, strain BCK1, stronger effect = lower value 1.06 and 0.993 | locus YJL115W, strain asf1, stronger effect = lower value 1.03 | locus YJL134W, strain LCB3, stronger effect = lower value 1.02 | locus YJL164C, strain tpk1, stronger effect = lower value 1.02 | locus YJL166W, strain qcr8, stronger effect = lower value 1.02 | locus YJL168C, strain set2, stronger effect = lower value 0.988 | locus YJL187C, strain SWE1 (second series), stronger effect = lower value 1.04 | locus YJL187C, strain SWE1, stronger effect = lower value 1.01 | locus YJR043C, strain POL32, stronger effect = lower value 1.05
active: locus YDR195W, strain ref2 1.17 [resistant] | locus YEL037C, strain rad23, stronger effect = lower value 1.2 [resistant] | locus YER111C, strain swi4, stronger effect = lower value 1.28 [resistant] | locus YHR142W, strain chs7, stronger effect = lower value 1.18 [resistant] | locus YJL154C, strain vps35, stronger effect = lower value 1.11 [resistant]

Reference: PubChem BioAssay AID1159580 (chemical genetic matrix, 2015)
